Among the data in PubChem BioAssay (EPA / NIEHS) are outcome and AC50 values, retold here.

For assay [1], the target named is Estrogen-related receptor gamma (Homo sapiens) (UniProt P62508). As to the kind of experiment: ATG_ERRg_TRANS: Attagene TRANS-FACTORIAL HepG2 Assay for human Estrogen-Related Receptor gamma (ERRg) (AID 2282977; active means hit-call score of the fitted dose curve at least 0.9, where 1 is the maximum;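 further: hits increase reporter signal over DMSO so potencies reflect activators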). As to conditions: HepG2 Attagene TRANS reporter, ERRg transactivation. Put shortly:
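Transfect HepG2 with multiple GAL4-UAS reporter transcription units; dose chemicals 24 h; isolate RNA, reverse-transcribe with oligo(dT), PCR-amplify, label with 6-FAM, digest with HpaI; size fragments by capillary electrophoresis. DMSO serves as negative control.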

Assay [2] has as its target Bile acid receptor (Homo sapiens) (UniProt Q96RI1). As to the kind of experiment: ATG_FXR_TRANS: Attagene TRANS-FACTORIAL HepG2 Assay for Farnesoid X Receptor (FXR) (AID 2282979; active means hit-call score of the fitted dose curve at least 0.9, where 1 is the maximum;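 further: hits raise reporter mRNA above DMSO so AC50 marks FXR activation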). The settings on record: HepG2 Attagene TRANS FXR-GAL4 reporter transcription. Put shortly: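 Reporter transcripts from transfected HepG2 cells were measured 24 h after dosing, using RT-PCR with capillary electrophoresis of 6-FAM-labelled fragments. The read-out reflects activity of exogenous FXR-Gal4 chimera on GAL4-UAS units, with induction relative to DMSO.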

In assay [3] the target is Hepatocyte nuclear factor 4-alpha (Homo sapiens) (UniProt P41235). The assay can be described thus: ATG_HNF4a_TRANS: Attagene TRANS-FACTORIAL HepG2 Assay for human Hepatocyte Nuclear Factor 4 alpha (HNF4a) (AID 2282982; active means hit-call score of the fitted dose curve at least 0.9, where 1 is the maximum). As to conditions: HepG2 HNF4a transactivation reporter, mRNA readout. Put shortly: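 Cells used were human HepG2, transiently carrying GAL4-UAS reporter units read out against exogenous NR-GAL4 chimeras. Reporter transcript levels after 24 h dosing were quantified by fluorescent RT-PCR and capillary electrophoresis.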

Assay [4] can be described thus: ATG_M_06_TRANS: Attagene TRANS-FACTORIAL HepG2 Assay for M06 Transcription Factor (Internal Marker) (AID 2282983; active means hit-call score of the fitted dose curve at least 0.9, where 1 is the maximum). The settings on record: HepG2 Attagene TRANS M06 internal marker reporter. Put shortly:
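Cells: HepG2, transient multi-reporter transfection. Exposure: 24 h. Detection: RT-PCR, 6-FAM labelling, HpaI digestion (2 h, 37 °C), capillary electrophoresis. Baseline: DMSO.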

Assay [5] in a line: ATG_M_32_TRANS: Attagene TRANS-FACTORIAL HepG2 Assay for M32 Transcription Factor (Internal Marker) (AID 2282984; active means hit-call score of the fitted dose curve at least 0.9, where 1 is the maximum;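 further: transcript level of a background control reporter unit measured by RT-PCR and capillary electrophoresis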). As to conditions: HepG2 Attagene TRANS M32 internal marker reporter. The method, boiled down:
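Human hepatoma HepG2, transient MRTU transfection, 24 h treatment. RNA → RT-PCR → fluorescent primer extension → HpaI digest (2 h, 37 C) → CE. Positive-direction fit vs DMSO.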

Assay [6] concerns the target Transcriptional activator Myb (Homo sapiens) (UniProt P10242). The assay can be described thus: ATG_Myb_CIS: Attagene CIS-FACTORIAL HepG2 Assay for human Myeloblastosis (Myb) Proto-Oncogene Transcription Factor (AID 2282986). As to conditions: HepG2 Attagene CIS-FACTORIAL Myb reporter transcription; actives raise or lower the signal. The method, boiled down: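 Fluorescence signals from capillary electrophoresis of RT-PCR-amplified reporter cDNA give the read-out. Cells: HepG2 transfected with multiple cis-regulated reporter units. Exposure lasts 24 hours; DMSO defines baseline for gain or loss of signal.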

For assay [7], the target named is Nuclear respiratory factor 1 (Homo sapiens) (UniProt Q16656). The assay can be described thus: ATG_NRF1_CIS: Attagene CIS-FACTORIAL HepG2 Assay for human Nuclear Respiratory Factor 1 (NRF1) Orphan Gene (AID 2282987). As to conditions: HepG2 NRF1 cis-element reporter, Attagene multiplex; actives raise or lower the signal. The method, boiled down:
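Transcriptional reporter readout, one component of a 52-endpoint multiplexed HepG2 panel. Exposure 24 h; mRNA detected via RT-PCR and fluorescent capillary electrophoresis; fitting in both directions against DMSO.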

Assay [8] can be described thus: ATG_NFI_CIS: Attagene CIS-FACTORIAL HepG2 Assay for human Nuclear Factor I (NFI) (AID 2282989). As to conditions: HepG2 cis-regulatory reporter, NFI response element transcription; actives raise or lower the signal. The method, boiled down:
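Endogenous TF activity in HepG2 cells transiently transfected with cis-element-driven multiplexed reporter units, read 24 h after dosing. Reporter mRNA quantified by RT-PCR, 6-FAM labelling, HpaI digestion and capillary electrophoresis; bidirectional fit versus DMSO.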

Assay [9] deals with Myc proto-oncogene protein (Homo sapiens) (UniProt P01106). The assay can be described thus: ATG_Myc_CIS: Attagene CIS-FACTORIAL HepG2 Assay for human Myelocytomatosis (Myc) Proto-Oncogene Transcription Factor (AID 2282990). The settings on record: HepG2, Attagene cis-reporter transcription factor activity; actives raise or lower the signal. The method, boiled down:
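HepG2 cells transiently transfected with multiple cis-promoter-driven reporter transcription units, so endogenous TF activity is read. After 24 h compound exposure, reporter mRNA was quantified by RT-PCR, 6-FAM labelling, HpaI digestion and capillary electrophoresis; bidirectional fit versus DMSO.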

Assay [10] can be described thus: ATG_NF_kB_CIS: Attagene CIS-FACTORIAL HepG2 Assay for human Nuclear Factor Kappa B (NF-kB) (AID 2282991). As to conditions: HepG2 Attagene cis-factorial NF-kB reporter mRNA; actives raise or lower the signal. Put shortly:
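HepG2, transient multi-reporter transfection, cis promoter elements (endogenous TFs). 24 h exposure. Total RNA → RT → PCR → 6-FAM label → HpaI → CE. Gain/loss vs DMSO.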

The nature of assay [11]: ATG_NRF2_ARE_CIS: Attagene CIS-FACTORIAL HepG2 Assay for human Nuclear Factor Erythroid 2 Related Factor 2 (NFR2) response to Antioxidant Response Elements (ARE) (AID 2282992).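 On AC50: reporter mRNA level measured by RT-PCR and capillary electrophoresis fluorescence.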 As to conditions: HepG2 Attagene ARE/NRF2 reporter, transcription factor activity; actives raise or lower the signal. Put shortly: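 Transient MRTU transfection of HepG2; 24 h compound exposure; TriZol RNA, RT with oligo(dT), PCR, 6-FAM primer extension, HpaI cut, CE. Bidirectional fit vs DMSO.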

The nature of assay [12]: ATG_Oct_MLP_CIS: Attagene CIS-FACTORIAL HepG2 Assay for human Octamer-Binding Transcription Factor (Oct) (AID 2282993). The settings on record: HepG2 Attagene cis-factorial Oct reporter, mRNA; actives raise or lower the signal. Put shortly:
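HepG2 cells transiently transfected with cis-element-driven reporter transcription units (endogenous TF activity); 24 h compound exposure. Reporter mRNA quantified by RT-PCR, 6-FAM labelling, HpaI digestion and capillary electrophoresis; bidirectional fit versus DMSO baseline.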

In assay [13] the target is Cellular tumor antigen p53 (Homo sapiens) (UniProt P04637). As to the kind of experiment: ATG_p53_CIS: Attagene CIS-FACTORIAL HepG2 Assay for human p53 Transcription Factor (AID 2282994). The settings on record: HepG2 p53 cis-element reporter, Attagene mRNA; actives raise or lower the signal. Put shortly:
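HepG2, transient MRTU transfection (cis promoter elements, endogenous TFs); 24 h dosing; RNA isolation, RT-PCR, 6-FAM primer extension, HpaI digest, CE fluorescence; bidirectional fit vs DMSO.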

Assay [14] concerns the target Glucocorticoid receptor (Homo sapiens) (UniProt P04150). As to the kind of experiment: ATG_GR_TRANS: Attagene TRANS-FACTORIAL HepG2 Assay for human Glucocorticoid Receptor (GR) (AID 2282978; active means hit-call score of the fitted dose curve at least 0.9, where 1 is the maximum;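 further: activators score as hits since higher reporter transcript over DMSO is fitted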). The settings on record: HepG2 Attagene TRANS GR reporter, mRNA transcription. The method, boiled down: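 Measurement of GAL4-UAS-driven reporter mRNA in human HepG2 liver cells 24 h post-dosing, using RT-PCR with fluorescent labelling and capillary electrophoresis; the transfected constructs report exogenous NR-GAL4 chimera activity, fitted upward against DMSO.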

Assay [15] deals with Oxysterols receptor LXR-beta (Homo sapiens) (UniProt P55055). As to the kind of experiment: ATG_LXRb_TRANS: Attagene TRANS-FACTORIAL HepG2 Assay for human Liver X Receptor beta (LXRb) (AID 2282981; active means hit-call score of the fitted dose curve at least 0.9, where 1 is the maximum). The settings on record: HepG2 Attagene TRANS GAL4-LXRb reporter, mRNA. Put shortly: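 In this TRANS format, exogenous chimeric NR-Gal4 protein activity, not endogenous factors, drives reporter expression in transfected human HepG2 cells. Exposure lasted 24 h; reporter mRNA was read by fluorescent capillary electrophoresis.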

Assay [16] deals with Nuclear receptor subfamily 4 group A member 2 (Homo sapiens) (UniProt P43354). As to the kind of experiment: ATG_NURR1_TRANS: Attagene TRANS-FACTORIAL HepG2 Assay for human Nuclear Receptor Related Protein 1 (NURR1) (AID 2282985; active means hit-call score of the fitted dose curve at least 0.9, where 1 is the maximum). The settings on record: HepG2 Attagene TRANS reporter, mRNA readout. Put shortly:
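After 24 h chemical dosing, total RNA from transiently transfected HepG2 cells was reverse-transcribed and reporter cDNA PCR-amplified, FAM-labelled and analysed by capillary electrophoresis. Activity fitted in positive direction, DMSO as negative control.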

Assay [17] addresses Oxysterols receptor LXR-alpha (Homo sapiens) (UniProt Q13133). The assay can be described thus: ATG_LXRa_TRANS: Attagene TRANS-FACTORIAL HepG2 Assay for human Liver X Receptor alpha (LXRa) (AID 2282980; active means hit-call score of the fitted dose curve at least 0.9, where 1 is the maximum). The settings on record: HepG2 Attagene TRANS reporter, LXRa transactivation. Put shortly:
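Chemical-induced reporter mRNA measured by RT-PCR with fluorescent labelling and capillary electrophoresis after 24 h dosing of transiently transfected HepG2 cells expressing exogenous NR-Gal4 chimeras; increases scored against DMSO baseline.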

Assay [18] is described as follows: BSK_3C_TissueFactor: BioMAP Diversity Plus: 3C Assay for Tissue Factor Biomarker Activity (AID 2282997). As to conditions: BioMAP 3C HUVEC, tissue factor biomarker readout; actives raise or lower the signal. Put shortly:
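Dosing of human umbilical vein endothelial cells preceded a 24 h incubation. Tissue Factor was then read by ELISA, with increases and decreases both scored relative to DMSO controls.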

The nature of assay [19]: BSK_3C_uPAR: BioMAP Diversity Plus: 3C Assay for Urokinase-type plasminogen activator receptor (uPAR) Biomarker Activity (AID 2282998). The settings on record: BioMAP 3C HUVEC, uPAR biomarker ELISA; actives raise or lower the signal. Put shortly: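 Primary human umbilical vein endothelial cells, 3C system; surface uPAR measured by ELISA 24 h after dosing. Cytotoxicity via SRB total protein in parallel cultures; bidirectional fit against DMSO.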

Assay [20] can be described thus: BSK_3C_VCAM1: BioMAP Diversity Plus: 3C Assay for Vascular cell adhesion molecule 1 (VCAM1) Biomarker Activity (AID 2282999). The settings on record: BioMAP 3C HUVEC, VCAM1 ELISA, cytokine-stimulated; actives raise or lower the signal. Put shortly: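 Human umbilical vein endothelial cells were dosed with compound for 24 h, after which cell-surface VCAM-1 was quantified by ELISA. Bidirectional curve fitting used DMSO as negative control and activity baseline.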

The structures appear in SMILES notation. Inconclusive results are not listed. Active and inactive are the calls of the source. How the source made its calls, unless noted: active means hit-call score of the fitted dose curve at least 0.9, where 1 is the maximum; inactive means score below 0.9.

Sequence of Transcriptional activator Myb (Homo sapiens) (P10242 whole entry, looked up): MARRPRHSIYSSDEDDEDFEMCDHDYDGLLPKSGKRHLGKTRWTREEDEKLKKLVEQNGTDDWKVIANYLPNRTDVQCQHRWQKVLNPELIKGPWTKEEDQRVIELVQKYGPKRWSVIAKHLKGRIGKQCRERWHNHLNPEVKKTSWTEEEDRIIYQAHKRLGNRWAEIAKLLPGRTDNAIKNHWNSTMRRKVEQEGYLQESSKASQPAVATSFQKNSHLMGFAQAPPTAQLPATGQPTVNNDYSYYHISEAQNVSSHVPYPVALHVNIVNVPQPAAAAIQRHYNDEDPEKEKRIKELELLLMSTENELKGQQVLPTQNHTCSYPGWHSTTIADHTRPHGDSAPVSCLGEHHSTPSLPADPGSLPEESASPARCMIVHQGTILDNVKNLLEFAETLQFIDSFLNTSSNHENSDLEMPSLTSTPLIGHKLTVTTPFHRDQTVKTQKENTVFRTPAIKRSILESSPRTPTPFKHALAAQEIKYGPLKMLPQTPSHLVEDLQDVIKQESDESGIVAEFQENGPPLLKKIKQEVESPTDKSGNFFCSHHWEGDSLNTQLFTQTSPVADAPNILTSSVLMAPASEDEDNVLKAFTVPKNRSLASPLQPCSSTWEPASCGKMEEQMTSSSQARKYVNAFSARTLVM
Sequence of Bile acid receptor (Homo sapiens) (Q96RI1 whole entry, looked up, the tested form may be a part): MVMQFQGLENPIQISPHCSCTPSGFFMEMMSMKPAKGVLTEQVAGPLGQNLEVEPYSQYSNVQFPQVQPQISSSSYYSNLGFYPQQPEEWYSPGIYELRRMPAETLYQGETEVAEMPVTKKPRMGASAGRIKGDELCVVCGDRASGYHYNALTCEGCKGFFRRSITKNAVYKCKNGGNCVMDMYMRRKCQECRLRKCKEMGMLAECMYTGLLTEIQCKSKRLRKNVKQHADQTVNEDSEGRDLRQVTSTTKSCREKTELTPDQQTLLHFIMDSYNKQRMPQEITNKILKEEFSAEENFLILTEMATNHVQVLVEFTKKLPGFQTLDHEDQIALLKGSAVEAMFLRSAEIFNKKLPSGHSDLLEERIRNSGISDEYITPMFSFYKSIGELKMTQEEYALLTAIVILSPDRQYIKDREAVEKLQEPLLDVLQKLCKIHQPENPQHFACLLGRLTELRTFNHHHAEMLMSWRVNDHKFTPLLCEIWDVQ
Sequence of Myc proto-oncogene protein (Homo sapiens) (P01106 whole entry, looked up): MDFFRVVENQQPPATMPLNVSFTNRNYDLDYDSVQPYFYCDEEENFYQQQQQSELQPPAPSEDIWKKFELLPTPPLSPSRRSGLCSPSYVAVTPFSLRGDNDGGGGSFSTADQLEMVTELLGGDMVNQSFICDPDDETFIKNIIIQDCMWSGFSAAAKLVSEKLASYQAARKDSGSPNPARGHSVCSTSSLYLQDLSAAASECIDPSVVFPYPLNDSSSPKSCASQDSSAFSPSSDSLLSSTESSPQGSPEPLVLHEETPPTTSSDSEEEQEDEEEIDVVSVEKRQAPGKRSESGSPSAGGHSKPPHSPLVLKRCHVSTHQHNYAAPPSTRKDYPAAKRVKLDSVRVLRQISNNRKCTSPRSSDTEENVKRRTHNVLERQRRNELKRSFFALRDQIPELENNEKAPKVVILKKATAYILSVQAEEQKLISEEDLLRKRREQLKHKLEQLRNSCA
Sequence of Hepatocyte nuclear factor 4-alpha (Homo sapiens) (P41235 whole entry, looked up, the tested form may be a part): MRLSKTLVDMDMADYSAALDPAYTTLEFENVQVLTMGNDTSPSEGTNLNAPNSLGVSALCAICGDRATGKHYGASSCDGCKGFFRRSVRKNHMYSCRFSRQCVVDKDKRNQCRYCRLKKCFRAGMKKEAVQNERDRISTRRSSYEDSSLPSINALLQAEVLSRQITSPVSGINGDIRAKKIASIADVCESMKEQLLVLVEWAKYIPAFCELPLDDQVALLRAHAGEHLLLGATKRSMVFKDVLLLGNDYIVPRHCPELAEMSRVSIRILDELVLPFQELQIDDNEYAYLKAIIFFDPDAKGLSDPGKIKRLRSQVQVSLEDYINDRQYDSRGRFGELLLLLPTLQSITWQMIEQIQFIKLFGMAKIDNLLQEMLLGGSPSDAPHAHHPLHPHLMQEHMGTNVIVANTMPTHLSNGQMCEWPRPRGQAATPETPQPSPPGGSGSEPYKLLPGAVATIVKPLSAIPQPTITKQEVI
Sequence of Estrogen-related receptor gamma (Homo sapiens) (P62508 whole entry, looked up, the tested form may be a part): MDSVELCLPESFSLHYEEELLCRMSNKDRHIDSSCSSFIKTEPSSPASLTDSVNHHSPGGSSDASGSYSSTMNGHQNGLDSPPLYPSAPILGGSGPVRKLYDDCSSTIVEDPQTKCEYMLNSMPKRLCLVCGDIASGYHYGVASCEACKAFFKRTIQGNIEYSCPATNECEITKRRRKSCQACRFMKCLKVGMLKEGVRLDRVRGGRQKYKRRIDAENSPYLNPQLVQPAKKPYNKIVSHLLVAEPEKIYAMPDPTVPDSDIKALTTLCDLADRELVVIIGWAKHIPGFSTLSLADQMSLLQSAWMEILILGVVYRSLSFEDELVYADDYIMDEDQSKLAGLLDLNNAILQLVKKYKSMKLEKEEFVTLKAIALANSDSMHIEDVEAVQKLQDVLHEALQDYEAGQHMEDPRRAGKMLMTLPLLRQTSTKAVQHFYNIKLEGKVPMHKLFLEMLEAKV
Sequence of Nuclear respiratory factor 1 (Homo sapiens) (Q16656 whole entry, looked up): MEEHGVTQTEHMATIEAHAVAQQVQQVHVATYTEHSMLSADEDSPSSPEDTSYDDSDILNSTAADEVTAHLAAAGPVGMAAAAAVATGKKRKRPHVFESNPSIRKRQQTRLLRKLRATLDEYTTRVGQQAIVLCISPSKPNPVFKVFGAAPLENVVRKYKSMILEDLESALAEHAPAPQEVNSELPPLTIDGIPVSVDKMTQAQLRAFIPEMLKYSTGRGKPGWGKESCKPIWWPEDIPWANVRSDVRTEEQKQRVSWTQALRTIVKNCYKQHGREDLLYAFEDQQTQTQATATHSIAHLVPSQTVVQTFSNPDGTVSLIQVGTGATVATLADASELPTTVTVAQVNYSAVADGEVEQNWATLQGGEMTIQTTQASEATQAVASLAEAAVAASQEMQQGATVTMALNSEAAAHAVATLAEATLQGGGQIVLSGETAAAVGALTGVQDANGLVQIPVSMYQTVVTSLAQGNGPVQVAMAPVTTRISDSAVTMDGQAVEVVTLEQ
Sequence of Oxysterols receptor LXR-beta (Homo sapiens) (P55055 whole entry, looked up, the tested form may be a part): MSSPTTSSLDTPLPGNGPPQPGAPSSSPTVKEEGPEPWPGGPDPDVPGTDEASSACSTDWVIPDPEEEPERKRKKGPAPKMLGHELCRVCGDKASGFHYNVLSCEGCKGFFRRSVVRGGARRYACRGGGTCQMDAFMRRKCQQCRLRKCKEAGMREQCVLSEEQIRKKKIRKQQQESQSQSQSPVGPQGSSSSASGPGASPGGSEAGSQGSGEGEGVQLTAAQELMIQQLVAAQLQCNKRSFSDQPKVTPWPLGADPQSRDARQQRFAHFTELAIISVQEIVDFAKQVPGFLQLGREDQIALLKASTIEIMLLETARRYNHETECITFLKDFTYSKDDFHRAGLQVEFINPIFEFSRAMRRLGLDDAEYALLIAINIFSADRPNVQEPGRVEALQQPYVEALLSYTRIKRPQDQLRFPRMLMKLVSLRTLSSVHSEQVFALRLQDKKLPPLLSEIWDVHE
Sequence of Cellular tumor antigen p53 (Homo sapiens) (P04637 whole entry, looked up): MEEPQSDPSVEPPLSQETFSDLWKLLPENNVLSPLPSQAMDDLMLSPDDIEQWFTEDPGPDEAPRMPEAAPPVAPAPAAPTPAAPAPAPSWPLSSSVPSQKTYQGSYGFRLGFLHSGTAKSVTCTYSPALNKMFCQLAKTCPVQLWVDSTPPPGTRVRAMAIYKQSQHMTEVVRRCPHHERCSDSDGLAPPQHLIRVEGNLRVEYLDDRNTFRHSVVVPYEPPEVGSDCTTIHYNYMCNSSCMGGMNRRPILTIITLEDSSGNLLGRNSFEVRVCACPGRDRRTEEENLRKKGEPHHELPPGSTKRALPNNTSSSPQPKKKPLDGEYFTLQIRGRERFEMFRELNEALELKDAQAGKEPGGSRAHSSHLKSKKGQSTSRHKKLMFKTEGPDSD
Sequence of Nuclear receptor subfamily 4 group A member 2 (Homo sapiens) (P43354 whole entry, looked up): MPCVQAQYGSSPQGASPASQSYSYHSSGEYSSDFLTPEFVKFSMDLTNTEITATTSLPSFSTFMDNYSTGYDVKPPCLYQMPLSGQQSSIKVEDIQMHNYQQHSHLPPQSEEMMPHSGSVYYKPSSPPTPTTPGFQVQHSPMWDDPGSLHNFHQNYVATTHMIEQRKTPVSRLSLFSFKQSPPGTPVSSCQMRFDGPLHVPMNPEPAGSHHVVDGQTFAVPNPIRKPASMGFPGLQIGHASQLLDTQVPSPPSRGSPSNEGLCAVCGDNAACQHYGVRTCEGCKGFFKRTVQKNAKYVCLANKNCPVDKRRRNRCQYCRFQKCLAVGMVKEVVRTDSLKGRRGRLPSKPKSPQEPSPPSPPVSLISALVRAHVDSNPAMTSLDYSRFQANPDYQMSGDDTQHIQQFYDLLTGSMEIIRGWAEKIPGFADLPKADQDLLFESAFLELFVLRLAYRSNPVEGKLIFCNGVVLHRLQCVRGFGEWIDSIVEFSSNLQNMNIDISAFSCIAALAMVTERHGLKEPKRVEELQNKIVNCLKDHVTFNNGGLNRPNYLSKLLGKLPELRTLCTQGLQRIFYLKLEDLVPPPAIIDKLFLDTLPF
Sequence of Oxysterols receptor LXR-alpha (Homo sapiens) (Q13133 whole entry, looked up, the tested form may be a part): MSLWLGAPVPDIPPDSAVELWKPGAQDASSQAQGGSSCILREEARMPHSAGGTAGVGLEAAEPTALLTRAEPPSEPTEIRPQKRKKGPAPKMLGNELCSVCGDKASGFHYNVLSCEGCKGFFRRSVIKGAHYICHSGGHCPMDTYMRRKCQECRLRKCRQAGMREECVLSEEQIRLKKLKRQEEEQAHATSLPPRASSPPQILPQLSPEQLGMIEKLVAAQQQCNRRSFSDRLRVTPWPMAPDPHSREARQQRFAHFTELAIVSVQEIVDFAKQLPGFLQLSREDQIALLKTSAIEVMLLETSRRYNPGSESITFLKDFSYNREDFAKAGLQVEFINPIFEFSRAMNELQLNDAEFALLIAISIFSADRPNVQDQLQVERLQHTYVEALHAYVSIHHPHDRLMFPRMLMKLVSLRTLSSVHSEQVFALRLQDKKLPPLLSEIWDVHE

`CCCCC(CC)COS(=O)(=O)O` (configuration not stated): the call in assay [1], in assay [2], in assay [3], in assay [4], in [5] and in assay [6] was inactive. The molecule was classed as inactive in assay [7], in assay [8], in assay [9], in assay [10], in assay [11] and in assay [12].
Consider `CC(C)OC(=O)c1ccccc1`, for which the molecule was classed as inactive in assay [1], in [3], in assay [6], in assay [7], in [8] and in assay [9]. Besides, the outcome in assay [10], in [11], in [12] and in assay [13] was inactive.
In the case of `CC(C)=CCl`, the result in assay [14], in assay [2], in [15], in assay [3], in [5] and in [16] was inactive. For the same molecule, the call in [6], in [7], in [8], in assay [9], in assay [10] and in [11] was inactive. In addition, the molecule was classed as inactive in assay [12] and in assay [13].
As to `c1ccc2sc(SSN3CCOCC3)nc2c1`, the molecule was classed as inactive in assay [1], in assay [17], in assay [15], in assay [3], in [4] and in assay [5]. The call in assay [16], in assay [6] and in [10] was inactive. The concentration at half-maximal activity (AC50) in assay [7] is 100 µM (active); in assay [8] it was 75 µM (active); in assay [9], 76.3 µM (active); in [11], 48.8 µM (active); in assay [12], 100 µM (active); in assay [18], 9.51 µM (active). Moreover, the AC50 in [19] is 4.34 µM (active); in assay [20], 8.13 µM (active).
With `CC(C)c1ccc2ncccc2c1`, the molecule was classed as inactive in assay [1], in assay [2], in assay [4], in assay [6], in assay [7] and in [8]. Besides, the molecule was called inactive in assay [9] and in assay [12]. The AC50 in [11] was 64.6 µM (active).
